Assay results as given in paper PMC12820563, “FoxP3 forms a head-to-head dimer in vivo and stabilizes its multimerization on adjacent microsatellites”.
The full ranking holds about 16,000 sequences; the median of “rpm ratio (pull-down/input)” is about 0.94, and the highest 2% start at about 1.7. The sample as a whole holds a higher share of the highest values than the screen did.

biological target: T1, MBP-FoxP1dN (Mus musculus, UniProt P58462 326-579); experiment: PD-seq (MBP pull-down with sequencing); 20 mM Tris-HCl pH 7.5, 100 mM NaCl, 1.5 mM MgCl2, 0.4 uM protein, 0.1 uM dsDNA library, 30 min, room temperature, amylose pull-down; high values mean tight binding; details: protein: recombinant; tags: His6-MBP; chain copies: 2; dsDNA, one strand shown
T1 sequence: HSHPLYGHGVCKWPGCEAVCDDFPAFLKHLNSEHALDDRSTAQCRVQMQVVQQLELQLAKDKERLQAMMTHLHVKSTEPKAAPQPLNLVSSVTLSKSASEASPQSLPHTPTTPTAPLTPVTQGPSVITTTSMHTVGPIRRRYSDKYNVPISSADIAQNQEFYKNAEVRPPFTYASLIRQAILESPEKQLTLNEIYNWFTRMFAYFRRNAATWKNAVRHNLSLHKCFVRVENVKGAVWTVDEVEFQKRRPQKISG
Method in brief: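 A fragment of mouse FoxP3 or FoxP1 without its N-terminus, carrying a His6-MBP tag and produced in E. coli, was combined at 0.4 µM with a 0.1 µM degenerate double-stranded DNA library filled in with Klenow. The mixture sat for 30 min at room temperature in Tris pH 7.5 buffer containing NaCl and MgCl2. Protein–DNA complexes were captured on amylose resin, washed three times, and the DNA was freed with proteinase K, barcoded by PCR and sequenced on Illumina. Binding is expressed as reads-per-million enrichment of pull-down over input, with replicates pooled.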

Sequence	binding signal
GATGATTGTTCTCCCAGCTGATGAATTAAAGGTCTCGAGTAAACAAATTTTCCTAATCTTTCTGTTCAAGCGCCATCTAC	0.774 RPM ratio (pull-down/input)
GATGATTGTTCTCCCAGCTGATGAATTGACGAACTCGAGTAAACAAATTTTCCTAATCTTTCTGTTCAAGCGCCATCTAC	1.03 RPM ratio (pull-down/input)
GATGATTGTTCTCCCAGCTGATGAATTCCTGAACTCGAGTAAACAAATTTTCCTAATCTTTCTGTTCAAGCGCCATCTAC	0.79 RPM ratio (pull-down/input)
GATGATTGTTCTCCCAGCTGATGAATTAAACAAATCGAGTAAACAAATTTTCCTAATCTTTCTGTTCAAGCGCCATCTAC	2.02 RPM ratio (pull-down/input)
GATGATTGTTCTCCCAGCTGATGAATTATGTTTATCGAGTAAACAAATTTTCCTAATCTTTCTGTTCAAGCGCCATCTAC	2.99 RPM ratio (pull-down/input)
GATGATTGTTCTCCCAGCTGATGAATTTAGATGATCGAGTAAACAAATTTTCCTAATCTTTCTGTTCAAGCGCCATCTAC	1.11 RPM ratio (pull-down/input)
GATGATTGTTCTCCCAGCTGATGAATTAGTAGTATCGAGTAAACAAATTTTCCTAATCTTTCTGTTCAAGCGCCATCTAC	1.2 RPM ratio (pull-down/input)
GATGATTGTTCTCCCAGCTGATGAATTTCAGTGTTCGAGTAAACAAATTTTCCTAATCTTTCTGTTCAAGCGCCATCTAC	0.983 RPM ratio (pull-down/input)
GATGATTGTTCTCCCAGCTGATGAATTTTAGTTTTCGAGTAAACAAATTTTCCTAATCTTTCTGTTCAAGCGCCATCTAC	1.4 RPM ratio (pull-down/input)
GATGATTGTTCTCCCAGCTGATGAATTCCATGTGTCGAGTAAACAAATTTTCCTAATCTTTCTGTTCAAGCGCCATCTAC	0.939 RPM ratio (pull-down/input)
GATGATTGTTCTCCCAGCTGATGAATTGTTTACTTCGAGTAAACAAATTTTCCTAATCTTTCTGTTCAAGCGCCATCTAC	2.82 RPM ratio (pull-down/input)
GATGATTGTTCTCCCAGCTGATGAATTTTGAAAATCGAGTAAACAAATTTTCCTAATCTTTCTGTTCAAGCGCCATCTAC	1.14 RPM ratio (pull-down/input)
GATGATTGTTCTCCCAGCTGATGAATTGGTTGTGTCGAGTAAACAAATTTTCCTAATCTTTCTGTTCAAGCGCCATCTAC	1.2 RPM ratio (pull-down/input)
GATGATTGTTCTCCCAGCTGATGAATTGGGTCCTTCGAGTAAACAAATTTTCCTAATCTTTCTGTTCAAGCGCCATCTAC	0.85 RPM ratio (pull-down/input)
GATGATTGTTCTCCCAGCTGATGAATTATATCGATCGAGTAAACAAATTTTCCTAATCTTTCTGTTCAAGCGCCATCTAC	0.956 RPM ratio (pull-down/input)
GATGATTGTTCTCCCAGCTGATGAATTTTATACATCGAGTAAACAAATTTTCCTAATCTTTCTGTTCAAGCGCCATCTAC	1.09 RPM ratio (pull-down/input)
GATGATTGTTCTCCCAGCTGATGAATTCCTCTGATCGAGTAAACAAATTTTCCTAATCTTTCTGTTCAAGCGCCATCTAC	0.844 RPM ratio (pull-down/input)
GATGATTGTTCTCCCAGCTGATGAATTAGACAGTTCGAGTAAACAAATTTTCCTAATCTTTCTGTTCAAGCGCCATCTAC	0.913 RPM ratio (pull-down/input)
GATGATTGTTCTCCCAGCTGATGAATTGTTGTGCTCGAGTAAACAAATTTTCCTAATCTTTCTGTTCAAGCGCCATCTAC	2.06 RPM ratio (pull-down/input)
GATGATTGTTCTCCCAGCTGATGAATTGGTATTTTCGAGTAAACAAATTTTCCTAATCTTTCTGTTCAAGCGCCATCTAC	2.46 RPM ratio (pull-down/input)
GATGATTGTTCTCCCAGCTGATGAATTTCTGTATTCGAGTAAACAAATTTTCCTAATCTTTCTGTTCAAGCGCCATCTAC	1.3 RPM ratio (pull-down/input)

Sequence	binding signal
GATGATTGTTCTCCCAGCTGATGAATTTGCTTACTCGAGTAAACAAATTTTCCTAATCTTTCTGTTCAAGCGCCATCTAC	1.69 RPM ratio (pull-down/input)
GATGATTGTTCTCCCAGCTGATGAATTCTATCTGTCGAGTAAACAAATTTTCCTAATCTTTCTGTTCAAGCGCCATCTAC	0.875 RPM ratio (pull-down/input)
GATGATTGTTCTCCCAGCTGATGAATTCTGCCCGTCGAGTAAACAAATTTTCCTAATCTTTCTGTTCAAGCGCCATCTAC	0.815 RPM ratio (pull-down/input)
GATGATTGTTCTCCCAGCTGATGAATTGGTGTTTTCGAGTAAACAAATTTTCCTAATCTTTCTGTTCAAGCGCCATCTAC	2.65 RPM ratio (pull-down/input)
GATGATTGTTCTCCCAGCTGATGAATTTATATTATCGAGTAAACAAATTTTCCTAATCTTTCTGTTCAAGCGCCATCTAC	2.04 RPM ratio (pull-down/input)
GATGATTGTTCTCCCAGCTGATGAATTTCTGATGTCGAGTAAACAAATTTTCCTAATCTTTCTGTTCAAGCGCCATCTAC	1.23 RPM ratio (pull-down/input)
GATGATTGTTCTCCCAGCTGATGAATTGACCTTCTCGAGTAAACAAATTTTCCTAATCTTTCTGTTCAAGCGCCATCTAC	0.921 RPM ratio (pull-down/input)
GATGATTGTTCTCCCAGCTGATGAATTAAGTGTATCGAGTAAACAAATTTTCCTAATCTTTCTGTTCAAGCGCCATCTAC	1.28 RPM ratio (pull-down/input)
GATGATTGTTCTCCCAGCTGATGAATTTGCATCCTCGAGTAAACAAATTTTCCTAATCTTTCTGTTCAAGCGCCATCTAC	1.77 RPM ratio (pull-down/input)
GATGATTGTTCTCCCAGCTGATGAATTTCTTTATTCGAGTAAACAAATTTTCCTAATCTTTCTGTTCAAGCGCCATCTAC	0.979 RPM ratio (pull-down/input)
GATGATTGTTCTCCCAGCTGATGAATTACTTCATTCGAGTAAACAAATTTTCCTAATCTTTCTGTTCAAGCGCCATCTAC	1.11 RPM ratio (pull-down/input)
GATGATTGTTCTCCCAGCTGATGAATTCAAGATATCGAGTAAACAAATTTTCCTAATCTTTCTGTTCAAGCGCCATCTAC	0.908 RPM ratio (pull-down/input)
GATGATTGTTCTCCCAGCTGATGAATTAGTAATTTCGAGTAAACAAATTTTCCTAATCTTTCTGTTCAAGCGCCATCTAC	1.07 RPM ratio (pull-down/input)
GATGATTGTTCTCCCAGCTGATGAATTTGTTGGGTCGAGTAAACAAATTTTCCTAATCTTTCTGTTCAAGCGCCATCTAC	1.56 RPM ratio (pull-down/input)
GATGATTGTTCTCCCAGCTGATGAATTTGCTTTATCGAGTAAACAAATTTTCCTAATCTTTCTGTTCAAGCGCCATCTAC	1.1 RPM ratio (pull-down/input)
GATGATTGTTCTCCCAGCTGATGAATTAGGCGCGTCGAGTAAACAAATTTTCCTAATCTTTCTGTTCAAGCGCCATCTAC	1.03 RPM ratio (pull-down/input)
GATGATTGTTCTCCCAGCTGATGAATTAATAACATCGAGTAAACAAATTTTCCTAATCTTTCTGTTCAAGCGCCATCTAC	2.02 RPM ratio (pull-down/input)
GATGATTGTTCTCCCAGCTGATGAATTATTGTCGTCGAGTAAACAAATTTTCCTAATCTTTCTGTTCAAGCGCCATCTAC	1.56 RPM ratio (pull-down/input)
GATGATTGTTCTCCCAGCTGATGAATTGCTTCGCTCGAGTAAACAAATTTTCCTAATCTTTCTGTTCAAGCGCCATCTAC	0.992 RPM ratio (pull-down/input)
GATGATTGTTCTCCCAGCTGATGAATTTCTTTGCTCGAGTAAACAAATTTTCCTAATCTTTCTGTTCAAGCGCCATCTAC	0.931 RPM ratio (pull-down/input)
GATGATTGTTCTCCCAGCTGATGAATTGAGTGACTCGAGTAAACAAATTTTCCTAATCTTTCTGTTCAAGCGCCATCTAC	0.833 RPM ratio (pull-down/input)
